This passage reports seed-corrected z-score results from PubChem BioAssay AID1159506 (National Center for Advancing Translational Sciences (NCATS), 2015).

Over roughly 59,000 sequences, the read-out has its median near -0.00055; the lowest 2% begin near -2. This excerpt belongs to a sample that is enriched for the lowest values.

The assay can be described thus: Identification of proteins required for the processing of the EWS-FLI1 nascent transcript.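 Further: robust z of luciferase light less the median z of siRNAs with the same seed.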 The following applies: TC32 Ewing sarcoma NR0B1-luc vs CMV-luc (EWS-FLI1 target promoter against control promoter), 48 h; screened at 20 nM (by protocol). The essentials:
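Parallel TC32-NR0B1-luc and TC32-CMV-luc reverse transfections with 20 nM siRNA in RPMI-1640/10% FBS, luciferase measured 48 h later. Seed-adjusted z-scores from normalized, z-score-MAD transformed data; AllStars negative and siGL4 controls on each plate.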
AAAUAUAUCUCUUGGAUCU against LRRC75A-AS1 gave a seed-corrected z-score of 0.788.
Next, UCCUCUGCGAAGUUCUUGG against PANX2: -2.24.
For UAUUGUAAGAAAACCCUUG against GNA13, the seed-corrected z-score turned out to be 1.07.
As for UGACUUAUGAACAUCAAAG against KLHL31, the figure is -1.09.
As for UUGGAGCACUGUAAAGGCC against ZFP14, the figure is 0.456; as for UAGGUCUUAGGAGUCAUCU against RPL9P25, -2.06.
Next, UUUAAUGUCCCAGUCCUCG against TMEM160: 0.858.
The sequence UUCUGGAUUCUUGACCGCU against KRBOX4 registered a seed-corrected z-score of 0.0382.
Next, UUACGUUCUUGAAAGGCGG against IARS: 1.47; UUUAGUUCCAGUGCCUUAG against CCDC151: 0.491; UUCAGGAUCGCGGUUAUCA against OR4X2: 0.269.
As for UUGUAGACCAUGUUGGAGC against POLE, the figure is -0.71; as for ACAGUACAUAGUAGGGUGG against PRR34, -2.82.
UAUUCUUACUGAUCGUUUG against FLI1 registered a seed-corrected z-score of -6.54.
UCCAGUUGUUCAAUCAUGG against CNTROB returned a seed-corrected z-score of -2.47.
As for UUUCUUAGAAAGCGGUUCC against MORN5, the figure is -0.0295.
Take UUCGGAACCGGAGAUCCCA against RIPK4: the seed-corrected z-score was -0.395.
For UUACUAACAUCUUCUCGUC against PKN2, the seed-corrected z-score was 0.115.
Sequence AUACUUGUACAAUCGGUGC against DIDO1 showed a seed-corrected z-score of 0.123.
Sequence UUCUCAGAAACUGCACGGC against SYNGR4 yielded a seed-corrected z-score of 0.497.
Next, UCAUUCACUAUCACUUGUC against ZNF35: -1.13; UUCCGUUGAUUCUUUCUCC against KAT5: -1.63.
Next, UUAAUUGCUAUGUUGUUGG against NFS1: -0.476; UCAGGUGCAAUCUGACUCU against PPP1R1C: -2.4.
As for UUCUUCAUCAGCUUAACCG against C1QTNF4, the figure is -0.00119; as for UUCCUUGUUAGCACAGACC against GSR, -0.669; as for UUACGUUCAACCUUAGAUC against PHLPP1, 0.355.
On to UUUUGAACCAGGGUAGUUC against GNA15, for which the seed-corrected z-score is 0.0907.
Consider UCGGGUGUUUUGGUCUUGC against LMOD1, for which the seed-corrected z-score was -2.52.
With AAAGAUACAGGUUAAAGGC against HIST2H2BF, the seed-corrected z-score came to -0.321.
As for UAUUCUAUUGGGUCACUGG against DYDC2, the figure is 0.409.
UUUGAUAACAGUUCACUGG against PLAG1: the seed-corrected z-score came to 1.2.
Sequence UGUAGUCACUUUCACAUUC against CCR2 had a seed-corrected z-score of -2.02.
On to UCAUGUACGGCCUCUUCCC against CCDC8, for which the seed-corrected z-score stood at 0.173.
In the case of AACCGAUUCAUGACCACCG against AQP5, the seed-corrected z-score was determined as 0.51.
Next, UCUAGGGUCACUGUGACGG against RGS9BP: -0.834; UUCGAGUGAAGACAGAAUC against ZNF318: -2.15; AAGGUAACCAGCUCGAUGG against RPL7AP27: -0.369.
Consider UCUUUGCCUAGUGUGGUUU against TAF9, for which the seed-corrected z-score was -0.576.
As for UUUGGUGAUAGGGUGCUCG against C5orf60, the seed-corrected z-score is -3.47.
Sequence AAUGUACUAUCUACUUGCC against ZNF507 yielded a seed-corrected z-score of -0.378.
On to AUAAGAUUGGAAUUCGACG against ARL6, for which the seed-corrected z-score is 0.549.
Consider AUACGUGUUCUCAAUGAUC against RNF121, for which the seed-corrected z-score came to 0.696.
As for UAGCCAUUCUCGCUCAUGC against AZU1, the figure is 0.88; as for UAGUUGUUCAGCGAGGUCC against CEP250, -0.0255.
Next, UCCGUUUCCACAUAUCUAC against SUPT20H: -0.175; AAUUCGCAAAGAAUGAUGC against CNN1: 0.159; AGAGUGUAAUGAGUCUUUG against SCAPER: 0.141.
As for UUCUCGUUGAUGCGGCUCC against ASB1, the figure is -2.16; as for UAAGCACACAUUUACUUGG against HIST1H2BG, 0.782.
In the case of UUCCGAGUUGCAGAGGUCU against SLURP1, the seed-corrected z-score was found to be -0.177.
Sequence UCCCAGACUUUGACCAUGC against WDR38 had a seed-corrected z-score of -2.
Next, ACACCAGUGAUUACUGUGC against FLJ44635: -0.245.
Next, AAGGCAUUAAGACUCUUGG against HDAC3: -0.388; AGAGUUAAAACUGGAGGCG against POU2F3: 0.349; UCCGUCGUCAGAAAGAUGC against DGCR2: 0.0908.
As for AGAGAUACAAGGUUUGAUC against ARG2, the figure is -0.0393; as for AUUCGUAUGGUUCAUGUCC against PRPF8, -2.88; as for AUGGUGACAAUUGAACUCC against IGF1R, -1.36.
Sequence AUAGGUUCCUCUAUAUGUG against ZNF396 registered a seed-corrected z-score of 1.53.
In the case of AUGGGUAAGAUGUAUGUUG against ZFAND1, the seed-corrected z-score is -0.296.
As for AUAGUACACGAUGAACUCG against RAMP3, the figure is -0.177; as for AGUUCACUAAGUCAAUAGC against TMEM44, -1.14; as for UACAGUAUCAGCUUCUACA against LOC643855, 0.618.
Next, AUGGUAACGAGCUGAAUCC against TWF1: 0.694; AUGACAAUCACAUUCCUCU against AKR1B10: 0.0562; “UCAACACCCAGGUAGCGGA against DUSP26”: -2.05.
UCGUGGUCUUCUAUUGUUC against GRB14 registered a seed-corrected z-score of -0.556.
As for UUCAGAUGUCCGUCUAUGC against ABLIM3, the figure is 0.714.
Next, UCAGAGCGAUUUUCAGUAC against KCTD21: 0.306.
Consider UUUUUCUCGAUCUGCUUCC against CCDC64, for which the seed-corrected z-score was -2.13.
As for UCAUCUUCUUCCGUUGCCG against PPP1R1A, the figure is 0.273; as for AACCAGUUAGAUUAUACGC against ATRNL1, -0.225; as for UAGAUGUCUGGAGCCCAUC against LYPD6, -0.74.
UGUAGUCACACCAGAGAGG against FAM180B showed a seed-corrected z-score of -2.49.
As for AAACUGUGCAAAAGUCUCU against APCDD1L-AS1, the figure is -0.722.
Next, UCAGUUUGCAAUUAGGCAG against LOC113230: 0.933; UGAGGGUUUAGCAUCAAGC against PCGF1: -1.47.
As for UUCGUAAGUGGUCCAGUUC against GSE1, the figure is 1.07; as for GUCAGGUAGAAGACCACAC against MRGPRG, -2.24.
As to UGUUCAACGAGGGUAUAGC against ZNF416, the seed-corrected z-score is 0.828.
Take UGAGUACCCAUGGUUGGAG against KY: the seed-corrected z-score was -1.24.
Next, UAUUUACCAGGCUCUGUGG against FAM47A: 0.667; UUAGAUCCAUGCUAUAAGC against PMS2P12: -0.142.
